Test [1] is described as follows: Confirmatory screen GU Rhodamine qHTS for Zika virus inhibitors qHTS (AID 1347157). Further: nearly all actives have a fitted effect of over 70% in size. Further: potency means the concentration at half of the fitted maximal effect. The essentials: (§1)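 Enzyme 25 nM in Tris-HCl pH 8.0 + 0.01% Tween 20; compounds up to 114 microM, 15 min RT dark; + Rhod110 substrate 1.5 microM; read t0 and 15 min; delta fluorescence → % inhibition → 4-parameter Hill fit.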
(In qHTS, concentration-response curves come from the screen itself.)

Test [2] deals with Zika virus NS2B-NS3 protease (unlinked complex). The experiment in a line: Primary screen GU Rhodamine qHTS for Zika virus inhibitors: Unlinked NS2B-NS3 protease assay (AID 1347159). Further: nearly all actives have a fitted effect of over 60% in size. Further: potency means the concentration at half of the fitted maximal effect. The essentials: as §1
Test [3] can be described thus: Confirmatory screen NINDS Rhodamine qHTS for Zika virus inhibitors (AID 1347161). Further: nearly all actives have a fitted effect of over 60% in size. Further: potency means the concentration at half of the fitted maximal effect. The essentials:
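Each compound, titrated, sat 15 min with 25 nM linked protease before 1.5 microM Rhodamine110 substrate went in. Fluorescence gain over the next 15 min, in pH 8.0 Tris with Tween 20, gave Hill-fitted curves.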

Test [4] has as its system Zika virus NS2B-NS3 protease (linked construct). The test is described as follows: Primary screen NINDS Rhodamine qHTS for Zika virus inhibitors (AID 1347160). Further: nearly all actives have a fitted effect of over 55% in size. Further: potency means the concentration at half of the fitted maximal effect. Put shortly:
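Enzyme (25 nM, linked NS2B-NS3) was preincubated 15 min with compound in 10 mM Tris-HCl pH 8.0, 0.01% Tween 20. Rhodamine110 substrate (1.5 microM) was then added and fluorescence read at start and after 15 min.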

Test [5] has the same test system. The test is described as follows: 384 well plate NINDS Rhodamine confirmatory qHTS for Zika virus inhibitors (AID 1347164).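 Further: fluorescence from protease cleavage of Ac-LKRR-rhodamine 110 substrate; nearly all actives have a fitted effect of over 65% in size.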 Further: potency means the concentration at half of the fitted maximal effect. The essentials:
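Linked NS2B-NS3 protease (final 5, 30 or 60 nM) preincubated ~15 minutes with compounds, then 10 microM Ac-LKRR-Rhodamine 110 added. Fluorescence (485/538 nm) read after 25 minutes at room temperature, normalized to no-enzyme and no-inhibitor controls.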

Test [6] can be described thus: HepG2 cells viability qHTS for Zika virus inhibitors (AID 1347168). Put shortly: (§2)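 To flag cytotoxic protease inhibitors, viability is measured by ATP-dependent luminescence (CellTiter Glo) after cells attached overnight receive compound for 24 to 48 hours in DMEM with 4% FBS.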
Test [7] can be described thus: ZIKV-mCherry secondary qHTS for Zika virus inhibitors (AID 1347158). Further: top concentration of the series differs between compounds. The essentials: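 Read-out is percent infection: mCherry-positive Vero cells (nuclear-proximal intensity >450 RFU, 3 SD above negative controls) counted by high-content imaging of Hoechst-stained, PFA-fixed wells after 48-72 h with ZIKV-mCherry at MOI 1 and compound.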
A short description of test [8]: Vero cells viability qHTS for Zika virus inhibitors (AID 1347167). The essentials:
as §2

For test [9], the system named is Zika virus NS2B-NS3 protease. The test is described as follows: Primary screen GU AMC qHTS for Zika virus inhibitors (AID 1347154). Further: nearly all actives have a fitted effect of over 70% in size. Further: potency means the concentration at half of the fitted maximal effect. The essentials:
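Unlinked Zika NS2B hydrophilic domain/NS3 protease domain noncovalent complex (25 nM final) in 10 mM Tris-HCl pH 8.0, 0.01% Tween 20, with AMC peptide substrate. Fluorescence (ex 340, em 450 nm) change over 15 min, room temperature; percent inhibition fitted to 4-parameter Hill equation.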

Where “and” joins values, the source holds several entries; their conditions need not be identical. Identical values can stand only once. Inconclusive results are not listed. Calls of active or inactive are those of the source. The call rests on the fitted dose curve; in most records, active means well fitted curve in the direction sought with a large enough effect; inconclusive means small, poorly fitted or top-dose-only effect, or another doubt; inactive means no such curve, though single readings can be large; an effect the other way counts as inactive or inconclusive.

Consider `CC(C)C[C@H](CO)Nc1nc(S[C@@H](C)c2ccccc2)nc2nc(N)sc12`, for which the Potency in test [1] is 55.5 µM (active). Further, the Potency entry in test [2] is “inactive”.

With `O=C(Nc1cc(C(F)(F)F)cc(C(F)(F)F)c1)c1cnc(Cl)nc1C(F)(F)F`, the values for the Potency in test [1], in [2] and in [3] were 24.8 µM (active), 15.8 µM (active) and 44.1 µM (active), respectively.

On to `Cc1noc(-c2ccc(-c3ccc(CC(=O)O)cc3)cc2)c1NC(=O)O[C@H](C)c1ccccc1Cl`, for which the Potency in test [1] is 5.55 µM (active); in test [2] it was 3.16 µM (active); in [4] it was 4.47 µM (active); in test [3], 4.94 µM (active); in [5] it was 7.94 µM (active). For the same compound, in test [6], the compound was classed as inactive.

For `CC#C[C@@H](CC(=O)O)c1ccc(OCc2ccc(CN3CCC4(C=Cc5ccccc54)CC3)s2)cc1`, the Potency in test [1] was 2.78 µM (active); in [2], 3.16 µM (active); in test [4] it was 5.62 µM (active); in test [3], 3.5 µM (active). For the same compound, in test [7], the Potency entry was “inactive”. The compound was classed as inactive in test [8] and in test [6].

Take `O=C(Nc1ccc(-c2ccc(Cl)c(Cl)c2)cc1)C1=C(O)c2ccccc2S(=O)(=O)N1`: the Potency in [1] was 2.48 µM (active); in [2], 2.82 µM (active); in [4], 3.98 µM (active); in test [3], 2.48 µM (active); in test [5] it was 44.7 µM (active). Moreover, the outcome in [8] and in test [6] was inactive.

With `C=C1/C(=C/C=C2\CCC[C@]3(C)[C@@H]([C@H](C)/C=C/[C@@H](C)C(C)C)CC[C@@H]23)C[C@@H](O)C[C@@H]1O`, the results for the Potency in test [1], in [2] and in test [3] were 49.4 µM (active), 31.6 µM (active) and 49.4 µM (active), respectively. Besides, the Potency result in test [4] is “inactive”.

`Cc1cc(OCCCS(C)(=O)=O)cc(C)c1-c1cccc(COc2ccc3c(c2)OCC3CC(=O)O)c1` (configuration not stated): the Potency in test [1] was 8.79 µM (active); in test [2] it was 12.6 µM (active); in test [3], 7.84 µM (active). Besides, in test [4], the Potency entry is “inactive”.

In the case of `O=S(=O)(Nc1cc(Cl)c(Oc2cnc3ccccc3c2)c(Cl)c1)c1ccc(Cl)cc1Cl`, the Potency in [1] is 1.75 µM (active); in [2] it was 1.78 µM (active); in [4], 3.98 µM (active); in test [3], 2.21 µM (active); in test [5], 2.51 µM (active). Moreover, the compound was called inactive in [6].

`COc1cc(C[C@H]2C(=O)OC[C@@H]2Cc2ccc(OC)c(OC)c2)ccc1O`: the Potency result in test [9], in test [2] and in [4] was “inactive” in each case.

On to `NC(=O)C[C@@H](N)C(=O)O`, for which, in test [9], the Potency result is “inactive”.

As for `Cc1c(OCc2cccc(-c3ccc(C(=O)O)cc3)c2)cc2c(c1C)C(=O)C(C1CCCC1)C2` (configuration not stated), the Potency in test [2] was 1.78 µM (active).

Take `CC1=C(C(=O)OC2CCCCC2)C(c2ccc([N+](=O)[O-])cc2)C2=C(CC(C)(C)CC2=O)N1` (configuration not stated): the Potency entry in [1], in test [2] and in [3] was “inactive” throughout. In addition, the Potency in [4] is 31.6 µM (active).

In the case of `Cc1ccc(OC[C@H](O)[C@H](C)NC(C)C)c2c1CCC2`, the Potency entry in test [9] and in [4] was “inactive” throughout.

`CCC(C)/C=C(C)/C=C/C1=CC2=CC(=O)C3(C)OC(C)(O)C(C(=O)OC)C3C2=CO1` (configuration not stated): the Potency is 19.2 µM (active) in [1] and 21.5 µM (active) in test [3]. Also, the Potency entry in test [4] is “inactive”.

For `COc1cc2ncc(-c3ccccc3)nc2cc1OC`, the Potency in [9] was 6.31 µM (active) and 2.38 µM (active). For the same compound, the Potency result in test [2] and in test [4] was “inactive” in each case.

Consider `Cc1cc(C)c2c(c1)C(N(Cc1cc(C(F)(F)F)cc(C(F)(F)F)c1)c1nnn(C)n1)CCCN2CC1CCC(C(=O)O)CC1` (configuration not stated), for which the Potency in test [1] was 8.79 µM (active); in test [2] it was 3.16 µM (active); in [4] it was 3.55 µM (active); in [3] it was 4.94 µM (active). In test [7], the Potency result is “inactive”. The compound was classed as inactive in test [8] and in test [6].

In the case of `O=C(O)c1cccc(-c2ccc(-c3cn(C(=O)N4CCCCC4Cc4ccccc4)nn3)cc2)c1` (configuration not stated), the Potency in [1] is 4.41 µM (active); in test [2], 3.98 µM (active); in test [4], 3.98 µM (active); in test [3], 3.5 µM (active). In addition, the Potency result in test [5] was “inactive”. The compound was classed as inactive in test [8] and in [6].

Regarding `COc1ccc2nccc(C(=O)CC[C@@H]3CCN(CC#Cc4cc(F)cc(F)c4F)C[C@@H]3C(=O)O)c2c1`, the Potency in [1] was 39.3 µM (active); in test [2] it was 25.1 µM (active); in test [3], 44.1 µM (active).

With `CN(C)CCCn1cc(C2=C(c3c[nH]c4ccccc34)C(=O)NC2=O)c2ccccc21`, the Potency entry in test [9], in test [2] and in test [4] was “inactive” throughout.

On to `O=C(O)c1cc(N(Cc2ccc(C3CCCCC3)cc2)C(=O)c2ccc(Oc3ccccc3)cc2)ccc1O`, for which the Potency is 1.75 µM (active) in [1], 1.26 µM (active) in [2], 2.82 µM (active) in [4] and 1.97 µM (active) in test [3]. For the same compound, the Potency entry in test [5] was “inactive”. Also, the result in [8] and in test [6] was inactive.

Turning to `CC(C)C[C@H](C(=O)O)c1cc(-c2ccc(C(F)(F)F)cc2)cc(-c2ccc(C(F)(F)F)cc2)c1`, the Potency was 3.12 µM (active) in [1], 3.55 µM (active) in [4] and 3.5 µM (active) in test [3]. Also, the Potency result in test [5] is “inactive”. Moreover, in [6], the outcome was inactive.

As for `C[C@H]1CO[C@@H]2Cn3cc(C(=O)NCc4ccc(F)cc4F)c(=O)c(O)c3C(=O)N12`, the Potency entry in test [1], in [4] and in [3] was “inactive” throughout. Also, in test [2], the Potency is 35.5 µM (active).
